The source made the active and inactive calls. The calls were made as follows: active = hit-call score of the fitted dose curve at least 0.9, where 1 is the maximum; inactive = score below 0.9.
What follows are compounds tested against Bile acid receptor (Homo sapiens) (UniProt Q96RI1) (assay: ATG_IR1_CIS: Attagene CIS-FACTORIAL HepG2 Assay for human Nuclear Receptor Subfamily 1 Group H Member 4 (NR1H4), IR1 submotif (AID 2282946)). Conditions: IR1 reporter transcription, actives raise or lower the signal.
Sequence of Bile acid receptor (Homo sapiens) (Q96RI1 whole entry, looked up): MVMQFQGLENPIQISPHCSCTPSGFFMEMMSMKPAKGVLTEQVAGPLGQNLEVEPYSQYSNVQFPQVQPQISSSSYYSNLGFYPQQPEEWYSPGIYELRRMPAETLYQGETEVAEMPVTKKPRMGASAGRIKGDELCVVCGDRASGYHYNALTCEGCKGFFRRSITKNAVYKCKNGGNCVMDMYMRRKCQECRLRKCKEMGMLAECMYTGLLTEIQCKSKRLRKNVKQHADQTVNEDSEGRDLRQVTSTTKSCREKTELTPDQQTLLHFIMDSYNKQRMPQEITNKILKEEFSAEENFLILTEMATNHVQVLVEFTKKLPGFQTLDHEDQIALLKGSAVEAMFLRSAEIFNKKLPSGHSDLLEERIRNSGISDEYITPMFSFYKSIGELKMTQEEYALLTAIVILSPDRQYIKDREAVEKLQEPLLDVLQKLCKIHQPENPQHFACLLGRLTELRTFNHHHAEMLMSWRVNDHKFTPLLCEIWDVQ
Method: ATG_CIS is a cell-based, multiplexed-readout assay that uses HepG2, a human liver cell line, with measurements taken at 24 hours after chemical dosing in a 24-well plate.ATG_IR1_CIS is one of 52 assay component(s) measured or calculated from the ATG_CIS assay. It is designed to make measurements of mRNA induction, a form of inducible reporter, as detected with fluorescence intensity signals by Reverse transcription polymerase chain reaction (RT-PCR) and Capillary electrophoresis technology.Data from the assay component ATG_IR1_CIS was analyzed into 1 assay endpoint. This assay endpoint, ATG_IR1_CIS, was analyzed with bidirectional fitting relative to DMSO as the negative control and baseline of activity. Using a type of inducible reporter, measures of mRNA for gain or loss-of-signal activity can be used to understand the reporter gene at the transcription factor-level as they relate to the gene NR1H4. Furthermore, this assay endpoint can be referred to as a primary readout, because this assay has produced multiple assay endpoints where this one serves a reporter gene function. To generalize the intended target to other relatable targets, this assay endpoint is annotated to the nuclear receptor intended target family, where the subfamily is non-steroidal.
Human liver HepG2 cells are transiently transfected with multiple reporter transcription units (MRTUs) in 6-well plates using FuGene 6 reagent (Roche; 3 ml FuGene/1 mg DNA). The MRTU constructs are regulated by a cis-regulating element (promoter). […] A major difference between the CIS and TRANS system is that in CIS activities of endogenous TFs are measured, whereas the TRANS assay evaluates changes in activities of exogenous, chimeric NR-Gal4 proteins. […] At the end of 24 hour incubation, total RNA was isolated using TriZol reagent (Invitrogen). The isolated RNA is then reverse-transcribed using oligo(dT) primer and Mo-MLV reverse transcriptase (Invitrogen) with DNAse I (Ambion) treatment for 30 min. The one-tenth of the produced cDNA was amplified by PCR using Taq DNA polymerase (Invitrogen) and two reporter sequence-specific primers. The PCR products were fluorescently labeled by primer extension with 6-arboxyfluorescein (6-FAM) 5'-labeled reporter sequence-specific primer (2 min at 95 C, 20 s at 68 C and 10 min at 72 C) and these products were digested with 5U of HpaI (New England Biolabs) for 2h at 37 C. The fragments were purified using Qiaquick PCR columns (Qiagen), analyzed on an ABI 3130xL genetic analyzer (Applied Biosystems) with peak positions identified by using a set of X-rhodamine (ROX)-labeled MapMarker1000 molecular weight standards (BioVentures). The raw capillary electrophoresis data was processed using Attagraph software (Attagene).

Compound | outcome | AC50
O=C1CCCN1C1CCCCC1 | inactive | –
Nc1ccc(C(=O)OCCCOC(=O)c2ccc(N)cc2)cc1 | inactive | –
COc1nccnc1CC(C)C | inactive | –
Cn1ccnc1 | inactive | –
COC(C=C(C)CCC=C(C)C)OC | inactive | –
N#Cc1ccc(C(c2ccc(C#N)cc2)n2cncn2)cc1 | inactive | –
CCCCC(=O)O | inactive | –
CC(C)[N+](C)(CCOC(=O)C1c2ccccc2Oc2ccccc21)C(C)C | inactive | –
O=C(Cl)c1c(Cl)c(Cl)c(C(=O)Cl)c(Cl)c1Cl | inactive | –
C=CC(=O)OCCCCCCOC(=O)C=C | – | 42.5 µM (active)
COc1ccc(C(=O)c2ccccc2)c(O)c1 | – | 151 µM (active)
CC(C)(C)C1CCC(=O)CC1 | inactive | –
C=CC(=O)O[C@H]1C[C@@H]2CC[C@@]1(C)C2(C)C | inactive | –
CC(C=O)c1ccccc1 (stereo not given) | inactive | –
CCCCCCCC(=O)OCC(COC(=O)CCCCCCC)OC(=O)CCCCCCC | inactive | –
CCOC(=O)c1ccccc1C | inactive | –
O=C(O)C1CCC(C(=O)O)CC1 (stereo not given) | inactive | –
CCCCCCCCCCCCCc1ccccc1 | inactive | –
O=C(OCc1ccccc1)c1ccc(O)cc1 | inactive | –
Cc1ccc(C)c(OCCCC(C)(C)C(=O)O)c1 | inactive | –

Compound | outcome | AC50
[Cl][Sc]([Cl])[Cl] | inactive | –
Nc1ccc(Cl)c(N)c1 | inactive | –
CCCCCCOC(=O)CCCCC(=O)OCCCCCC | inactive | –
CCCCCCCCCCCCC | inactive | –
CC/C=C\C/C=C\C/C=C\CCCCCCCC(=O)OC | – | 25.7 µM (active)
CCC(C)c1ccccc1 (stereo not given) | inactive | –
[Cl][Eu]([Cl])[Cl] | inactive | –
CN1CCN(C)CC1 | inactive | –
O=C(Nc1ccccc1)c1cc(Cl)ccc1O | inactive | –
CCCCNC(=S)NCCCC | inactive | –
CCOC(=O)OC(=O)OCC | inactive | –
Cc1c[nH]c(=O)[nH]c1=O | inactive | –
CCCC/C=C/C=C\C=O | – | 71.6 µM (active)
c1ccc(-c2nc3ccccc3[nH]2)cc1 | inactive | –
COC(=O)c1ccccc1C | inactive | –
COc1cc(O)c(C(=O)c2ccccc2)cc1S(=O)(=O)O | inactive | –
CO[Si](CCCS)(OC)OC | inactive | –
CN(C)c1ccc2nc3ccc(=[N+](C)C)cc-3sc2c1 | inactive | –
O=C(O)/C=C/c1ccccc1 | inactive | –
C=CC(=O)NC(C)(C)C | – | 27.5 µM (active)

— PubChem BioAssay (EPA / NIEHS)
